Pf growth 96h – Primary qHTS for delayed death inhibitors of the malarial parasite plastid, 96 hour incubation | actives 6.9% (n = 320,000) | P. falciparum luciferase reporter growth, 96 h | Potency, µM (series often up to 28.7 µM), for the others: at the top dose activity change, negative = inhibition, usual class: inhibitors | AID 504834, 2011; note: potency is the fitted concentration of half-maximal effect; % is set by controls: 0 for no effect and ±100 for the full control effect
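Cell-based qHTS: luciferase-tagged P. falciparum in erythrocytes (2% hematocrit, 0.05% parasitemia final) incubated with compounds for 96 hours, 37 C, 5% CO2; luciferase detection reagent then added and luminescence measured.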
Cycloheximide cs – Cycloheximide Counterscreen for Small Molecule Inhibitors of Shiga Toxin | actives 12% (n = 300,000) | max response, % | cell reporter, cycloheximide protein synthesis inhibition counterscreen | AID 2314, 2010; in the data active = max response mostly above about 13%, no sharp cut-off; inactive = mostly below about 14%; note: read at 38.3 µM for the half of the compounds with a filed dose; 0% is about no effect
Shiga toxin inh – A qHTS for Small Molecule Inhibitors of Shiga Toxin; Vero cells, Shiga toxin protein synthesis inhibition reporter; inhibition, % at 38.7 µM; actives 9.2% (n = 290,000); in the data active = inhibition mostly above about 28%, no sharp cut-off; inactive = mostly below about 43%; note: 0% is about no effect
Pf growth 48h – Primary qHTS for delayed death inhibitors of the malarial parasite plastid, 48 hour incubation; AID 504832, 2011; actives 5.9% (n = 310,000); P. falciparum luciferase growth in erythrocytes, 48 h; Potency, µM (top dose mostly 28.7 µM), without a hit: at the top dose activity change, negative = inhibition, hits mostly inhibitors; note: potency is the fitted concentration of half-maximal effect; % is set by controls: 0 for no effect and ±100 for the full control effect
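Luciferase-expressing P. falciparum in infected erythrocytes (2% hematocrit, 0.1% parasitemia final) in RPMI 1640/0.5% Albumax were exposed to compound for 48 hours at 37 C, 5% CO2; growth read as luminescence.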
LmPK inh – qHTS Assay for Inhibitors of Leishmania Mexicana Pyruvate Kinase (LmPK) | Potency, µM (highest dose often 57.5 µM), for the others: at the top dose activity change, negative = inhibition, usual class: inhibitors | AID 1721, 2009 | purified LmPK, Kinase-Glo ATP luminescence, 1 h | actives 0.37% (n = 290,000); note: potency is the fitted concentration of half-maximal effect; % is set by controls: 0 for no effect and ±100 for the full control effect
Target sequence (Q27686 whole entry, looked up): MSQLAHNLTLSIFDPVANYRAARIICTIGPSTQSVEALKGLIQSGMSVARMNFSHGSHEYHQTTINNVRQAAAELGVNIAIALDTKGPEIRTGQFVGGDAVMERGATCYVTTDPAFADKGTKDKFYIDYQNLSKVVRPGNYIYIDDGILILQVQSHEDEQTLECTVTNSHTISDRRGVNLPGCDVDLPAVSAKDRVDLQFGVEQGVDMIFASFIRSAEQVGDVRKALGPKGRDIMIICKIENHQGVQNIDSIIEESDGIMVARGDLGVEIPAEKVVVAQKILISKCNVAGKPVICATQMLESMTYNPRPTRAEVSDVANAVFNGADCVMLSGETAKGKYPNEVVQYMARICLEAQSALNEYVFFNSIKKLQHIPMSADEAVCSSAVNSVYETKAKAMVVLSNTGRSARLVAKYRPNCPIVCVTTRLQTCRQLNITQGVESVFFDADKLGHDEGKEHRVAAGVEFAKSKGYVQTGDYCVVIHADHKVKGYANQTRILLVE
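ATP generated from ADP (0.1 mM) and PEP (0.5 mM) by 0.1 nM LmPK over 1 h at room temperature (pH 7.2 imidazole buffer) was detected by coupled luciferase luminescence. Values were normalized to uninhibited and no-enzyme wells.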
The depositor's hits bear a star; ? = inconclusive; / = not tested or not shown; [ ] = another dose, or the depositor's remark. Only some compounds are listed: those with a hit (about 22% of all), similar ones and a draw of the others. Unless noted, calls come from the whole dose curve; as a rule, active = well fitted inhibition curve with a large enough effect; inconclusive = small, poorly fitted or top-dose-only effect, or another doubt; inactive = no such curve, though single readings can be large or run the other way.

SMILES	Pf growth 96h	Cycloheximide cs	Shiga toxin inh	Pf growth 48h	LmPK inh
O=C(CNC(=O)c1ccccn1)N/N=C/c1ccc2c(c1)OCO2	?	42*	100*	21%	4%
COC(=O)c1c(NC(NC(=O)c2ccccc2)(C(F)(F)F)C(F)(F)F)sc2c1CCN(C)C2	2.3µM*	-3	-4	8.3µM*	0%
CN(C(=O)Cn1cc(C(F)(F)F)cc(Cl)c1=O)C1CCS(=O)(=O)C1 (configuration not stated)	28%	/	/	7%	/
Cc1ccc(N(Cc2ccccc2F)S(C)(=O)=O)cc1C	?	-2	-9	/	6%
COc1cccc(-c2cc(C(=O)NCc3ccco3)c3ccccc3n2)c1	?	-3	/	?	18%
CCCc1cc(=O)[nH]c(Nc2ccc3c(c2)OCCO3)n1	?	36*	42*	34%	1%
CC(NC(=O)c1noc2c1CCCC2)c1ccccc1 (configuration not stated)	?	14	65	1%	-4%
C/C(=N\NC(=O)c1csc(C)c1C)c1ccco1	81%	37*	62*	163%	14µM*
O=C(Nc1ccc(Br)cc1)c1nn(C23CC4CC(CC(C4)C2)C3)cc1Br	0.19µM*	3	-8	?	-5%
COc1ccc(S(=O)(=O)N2CCN(C(=O)/C=C/c3ccco3)CC2)cc1	23%	/	/	?	/
CCN(CC)c1ccc(/C=N\NC(N)=O)cc1	4%	7	8	13%	-6%
Cc1cc(N2CCN(S(=O)(=O)c3ccc(Cl)cc3)CC2)c2ccccc2n1	/	-3	-11	/	6%
CCc1ccc(NC(=O)CCc2ccc(CC)o2)cc1	?	14*	/	34%	2%
CS(=O)(=O)c1ccc(C(=O)OCC(=O)N(CCc2ccccc2)Cc2ccccc2)cc1	2%	/	/	2%	/
CCOc1ccc(N2C(=O)CC(Sc3ccccc3C(=O)O)C2=O)c([N+](=O)[O-])c1 (configuration not stated)	2%	5	2	-1%[5.75 µM]	-1%
COc1cccc(CN2CCNC(=O)C2CC(=O)NCCCC2CCCC2)c1OC (configuration not stated)	66%	6	19	0%	1%
Cc1noc(C)c1CSCC(=O)Nc1nc2ccc(F)cc2s1	-23%	/	/	?	/
COc1ccc(CCC(=O)OC(C)C(=O)c2ccc(C)cc2)cc1 (configuration not stated)	-1%	-4	-10	-3%	-1%
COc1ccc(N(C(=O)c2snc(C(N)=O)c2N)C(C(=O)NCc2ccccc2)c2ccc(F)cc2)c(OC)c1 (configuration not stated)	25%	-1	-5	10µM*	0%
CCOc1ccc(Nc2cc(C)nc(-n3nc(C)cc3C)n2)cc1	?	-3	31	1.9µM*	3%
C(=N\n1cnnc1)/c1cccs1	/	-5	-10	22%	0%
O=C1C(=O)N(CCN2CCOCC2)C(c2ccc(Cl)cc2)/C1=C(/O)c1ccc(S(=O)(=O)N2CCOCC2)cc1 (configuration not stated)	2.6µM*	-1	-14	-40%	9%
CCN(CC)CCNc1nc2cc(OC)c(OC)cc2c2nc(-c3ccccc3)nn12	?	-1	-16	1µM*	-2%
Cn1cccc1/C=N/NC(=O)c1ccc[n+]([O-])c1	-13%	-2	18	5%	4%
Cc1cccc(C(=O)NC2C(=O)NNC2c2ccc(Cl)cc2)c1 (configuration not stated)	?	-5	-35	-8%	0%[11.5 µM]
Cc1cccc(NC(=O)Cn2nnc3ccccc32)c1	?	44*	136*	57%	5%
COc1ccccc1NC(=O)COc1ccc(CO)cc1Cl	/	32*	57*	170%	6%
Cc1nn(CC2CC2)c(=O)n1-c1ccc(Oc2ccccc2)cc1	26%[5.75 µM]	8	1	-24%	1%
